Screening data as filed in PubChem.
Shown is part of a subset that was picked to be rich in hits.
Pf Dd2 inh: qHTS Primary assay for Inhibitors of Plasmodium falciparum Dd2 growth in vitro | 120,000 tested, 4.3% active | Potency, µM (series often up to 28.9 µM), for the others: at the top dose activity, negative = inhibition, actives largely listed as inhibitors | P. falciparum Dd2 growth, SYBR Green, 72 h | AID 1347417, 2020; active means well fitted inhibition curve with a large enough effect;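 further: plate controls were DMSO vehicle for no effect and reference drug for full effect; nearly all actives have a fitted effect of over 65% in size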
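Readout: SYBR Green fluorescence, 485 nm excitation, 535 nm emission, after ~16 h lysis at 37C. Before that, Dd2-infected red cells (2.5% hematocrit) grew 72 h with compound, 29 uM top final concentration.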
An asterisk follows results filed as active; i = inactive; [ ] = remark or other dose. Potency means the concentration at half of the fitted maximal effect.

SMILES	Pf Dd2 inh
O=C(Cc1ccccn1)N1CCC(N2CCCCCC2=O)CC1	-11%[44.1 µM]
Cc1ccc(CSc2nc3ccncc3n2Cc2nc(-c3ccccc3C)oc2C)cc1	11%
OC[C@H]1CCN(Cc2cn(-c3ccccc3)nc2-c2ccncc2)C[C@@H]1O	-30%
COc1ccc(C(=O)N2CCC3(CC2)NC(=O)N(Cc2ccccc2)C3=O)cc1OC	i
COc1cccc(C(=O)N2CC3(Cc4ccccc4N(C(C)=O)C3)C2)c1	-3%
CC(=O)c1ccc(NC(=O)c2ccc(-c3nc(CSc4ccccc4)c(C)o3)cc2)cc1	-24%
O=C(CN1C(=O)CCC1=O)N1CCC(c2noc(-c3ccccn3)n2)C1 (stereo not drawn)	i[5.79 µM]
CCOC(=O)C1CCN(c2c(C(=O)c3ccc(OCC)cc3)cnc3ccc(OC)cc23)CC1	10µM*
NCC(C1CCCCC1)N1CCCC1 (stereo not drawn)	-10%[44.1 µM]
O=C(NCCc1ccccc1)c1ccc(CSc2nc3ccncc3n2Cc2cccc(F)c2)cc1	4.5µM*
COC[C@@H]1CN(C(=O)Cc2ccccc2C)C[C@H]1C(N)=O	15%
COc1ccc2[nH]cc(CCNC(=O)C3N(C(C)C)C(=O)C34CCCC4)c2c1 (stereo not drawn)	-5%
CCCCOc1ccc(C(=O)N2CCC[C@H]2c2nc(-c3ccc(OC)cc3)no2)cc1	11µM*
COc1cccc(CN2CCc3nnc([C@@H]4C[C@@H](O)CN4C)n3CC2)c1	-24%
CCCNC(=O)O[C@@H]1CC[C@]2(C)[C@H](CC[C@@H](O)[C@H]2CC(=O)N2CCCC2)[C@]1(C)CO	0%[44.1 µM]
Cc1nc2c(c(-c3ccc(O)cc3)n1)CN(C(=O)c1ccccc1)CC2	i
CCOc1ccccc1NC(=O)N1CCCCCCN(C)C(=O)[C@H]2CCC[C@H]21	11µM*
CCCNC(=O)N1CCCCCCNC(=O)[C@@H]2C[C@@H](c3nc(-c4cccnc4)no3)C[C@@H]21	i
Cc1ccc(C2C=C(c3ccccc3)Nc3nc(NS(C)(=O)=O)nn32)cc1 (stereo not drawn)	107%[5.79 µM]
CNC(=O)C1(N2CCC[C@H]2C(=O)NCCNC(C)=O)CCCCC1	17%[44.1 µM]
CC(=O)NCC(=O)N1CCC2(CN[S+](=O)([O-])c3cnccc3O2)C1 (stereo not drawn)	8%
Cc1ccccc1CNC(=O)c1ccc(Cn2c(SCc3cccc(F)c3)nc3cccnc32)cc1	-16%
COC(=O)N1CCC(c2nn(-c3ccc(OC)cc3)c(=O)[nH]2)CC1	i
Cc1cc(Nc2cccc(C(F)(F)F)c2)nc2ccc(NC(=O)c3cncc(Br)c3)cc12	0.18µM*
CCn1ncc(N2CCC(NC(=O)c3ccc(C)cc3C)CC2)cc1=O	-18%
SMILES	Pf Dd2 inh
Cc1cc(C)c2[nH]c(C(=O)N3CCN(Cc4ccccc4)C(=O)C3C)c(C)c2c1 (stereo not drawn)	-18%
Cc1cccc(Cn2c(CNC(=O)c3ccccc3)nc3ccccc32)c1	-5%
CCn1c(CN2CCCCC2)nc2cc(NC(=O)c3cccc([N+](=O)[O-])c3)ccc21	3.5µM*
COCC1CN(C(C)=O)CC12CCN(S(=O)(=O)c1ccc(C#N)cc1)CC2 (stereo not drawn)	i
CC(C)N1CC2CCC(C1)N2Cc1cccc(-c2ccsc2)c1	11µM*
COc1ccc(-n2nc3ccc(NC(=O)c4cccc(OCCC(C)C)c4)cc3n2)cc1	i
O=C(COc1ccc(NC(=O)C2CC2)cn1)NCc1cc(F)cc(F)c1	-8%
COCc1nc(C2CCCN(C(=O)Nc3ccccc3C)C2)no1 (stereo not drawn)	30%
CCOc1cc(=O)n2c(c1C(=O)NCc1ccc(F)cc1F)CCCC2	8%
Cn1ccc(NC(=O)[C@@H]2C[C@@H](c3ccc(F)cc3)N([S+](=O)([O-])c3ccccc3)C2)n1	-22%[44.1 µM]
CN1CCN(C(=O)CN2CC3CC(C2)[C@H]2CCCC(=O)N2C3)CC1 (stereo partly drawn)	-4%
C[C@@H](NC(=O)NC1CCCCC1)c1onc(-c2cccnc2)c1C(=O)O	-10%[44.1 µM]
COc1cccc(CNC(=O)Cn2cccc2-c2nc(-c3ccccc3)no2)c1OC	18%
COc1cc(C2c3c(-c4ccccc4O)n[nH]c3C(=O)N2Cc2ccncc2)cc(OC)c1OC (stereo not drawn)	-10%
Cc1cc(C)c(NC(=O)Cn2c(=O)n(CC(=O)NCCc3ccccc3)c(=O)c3ccccc32)c(C)c1	15%
O=C(CCC1CCCN(S(=O)(=O)c2ccccc2F)C1)NCCN1CCCC1 (stereo not drawn)	-1%
CCOc1ccc(C2C=C(c3cccc(OC)c3)Nc3nnnn32)cc1 (stereo not drawn)	i
CC(C)NC(=O)NCC1CCCN(Cc2ccc3c(c2)OCCO3)C1 (stereo not drawn)	-10%
CC(=O)Nc1ccc(NC(=O)c2ccc3c(c2)N(Cc2cccc(Cl)c2)C(=O)c2ccccc2S3=O)cc1 (stereo not drawn)	11µM*
COc1cccc(N2C(=O)NC(=NC3CCCC3)C23CCN(CC2CC2)C3)c1 (stereo not drawn)	-7%
COCCNC(=O)[C@@H]1C[C@H](Oc2ccccc2)CN1C(=O)c1cccc(C)c1	9%
O=C(NC1CCC1)c1ccc2c(c1)C1(CCN(CC3CC3)C1)CN2Cc1ccccc1 (stereo not drawn)	14µM*
CCCOc1cc(C)c2c(c1C)C[C@H](C(C)C(=O)N1CCC(O)CC1)CC2 (stereo partly drawn)	i
CN(CCCc1cnn(C)c1)C(=O)[C@H]1CNC[C@@H](C(=O)N2CCOCC2)C1	-3%
COc1ccc(CCNC(=O)c2ccc3c(c2)N(Cc2cccc(C)c2)C(=O)c2ccccc2S3(=O)=O)cc1OC	i
COc1cccc(C(=O)N2CCC(C3CCN(S(C)(=O)=O)CC3)C2)c1 (stereo not drawn)	15%
